Inconclusive results are not listed. Activity calls are given as the source filed them. How the source made its calls: active means hit-call score of the fitted dose curve at least 0.9, where 1 is the maximum; inconclusive means response in the unintended direction; inactive means score below 0.9.

Read-out in this test: alkyl and aryl transferase (GSTA2), GSTA2 (gene 2939)
In words: CLD_GSTA2_6hr: CellzDirect (CLD) Gene Expression Assay for alkyl and aryl transferase (GSTA2) at 6 hours (AID 2283666). On the procedure:
CLD_6hr is a cell-based, multiplexed-readout assay that uses hepatocyte, a human liver primary cell, with measurements taken at 6 hours after chemical dosing in a 96-well plate.CLD_GSTA2_6hr is one of 16 assay component(s) measured or calculated from the CLD_6hr assay. It is designed to make measurements of mRNA induction, a form of inducible reporter, as detected with chemiluminescence signals by Quantitative Nuclease Protection Assay (qNPA) technology.Data from the assay component CLD_GSTA2_6hr was analyzed at the endpoint, CLD_GSTA2_6hr, in the positive analysis fitting direction relative to DMSO as the negative control and baseline of activity. Using a type of inducible reporter, gain-of-signal activity can be used to understand changes in the reporter gene as they relate to the gene GSTA2. Furthermore, this assay endpoint can be referred to as a primary readout. To generalize the intended target to other relatable targets, this assay endpoint is annotated to the transferase intended target family, where subfamily is alkyl and aryl transferase.
Human hepatocyte cultures were treated daily for two consecutive days with fresh dosing solutions containing appropriate concentrations of the 320 ToxCast chemicals (chemical identities were blinded to CellzDirect and other ToxCast collaborators), vehicle control (0.2% DMSO), and positive control inducers as summarized in Table 1. Due to the large number of treatment groups and chemicals examined, the ToxCast chemicals were divided into two groups (spanning two independent cultures of hepatocytes from separate donor preparations (Hu778: ToxCast plates 1 and 2; Hu776: ToxCast plates 3 and 4). Each preparation of human hepatocyte cultures was treated with respective vehicle control, medium only control, set of six positive controls/reference chemicals for the five hepatic receptor pathways, and a subset of eight of the ToxCast chemicals (indoxacarb, pyrithiobac-sodium, norflurazon, cyhalofop-butyl, methomyl, thiram, acetochlor, and propiconazole). These replicate data, coupled with internal replicates designed within the blinded ToxCast chemical library, provided additional data to evaluate interindividual differences between hepatocyte preparations and their potential impact on chemical profiles.Cell morphology and integrity were evaluated using phase-contrast microscopy as an indicator of hepatocyte cell health (Tyson & Green, 1987). Cultures for each treatment group (i.e., media, vehicle [0.2% DMSO], positive control inducers [multiple concentrations], and the ToxCast chemicals [multiple concentrations]) were observed and cell morphology was assessed relative to vehicle control cultures at each harvest time point (0, 6, 24, or 48 h). […] Images were evaluated at the conclusion of the study to assess changes in cell integrity and account for the effects of chemical exposure on uncharacteristic changes in concentration-dependent gene expression profiles. The results from these determinations of apparent cytotoxicity were annotated (yes/no) alongside the corresponding qNPA data for reference.At the conclusion of each treatment period, hepatocyte cultures (96-well) were washed with 1 volume of HBSS, lysed by addition of 25 ul ArrayPlate lysis buffer (HTG, Tucson, AZ), and 70 ul/well of Denaturation Oil, denatured by incubation at 95C for 10 min, and frozen at approximately -70C until analysis by nuclease protection assay (qNPA) (Roberts et al., 2007). For qNPA analysis, cell lysates were thawed at 50C for approximately 30 min, qNPA probes were added, and samples were incubated at 95C for 10 min to begin the detection process by denaturing the target RNA, dissociating the duplexes and secondary structure hybridization. At the conclusion of the hybridization period, S1 nuclease reagent was added to each sample to digest all nonprotected nucleotides at 50C for 60-90 min. […]
Turning to `CCCN(CCC)c1c([N+](=O)[O-])cc(C(F)(F)F)c(N)c1[N+](=O)[O-]`, the call was inactive.

With `CSC(=O)c1cccc2nnsc12`, the compound was called inactive.

Turning to `O=C(O)C1(C(=O)Nc2ccc(Cl)cc2Cl)CC1`, the outcome was inactive.

On to `CCC(C)OC(=O)N1CCCCC1CCO` (stereo not drawn), for which the result was inactive.

For the compound `CCCCOC(=O)C(C)Oc1ccc(Oc2ccc(C(F)(F)F)cn2)cc1` (stereo not drawn), the compound was called inactive.

Take `CCCCCOC(=O)COc1cc(N2C(=O)C3=C(CCCC3)C2=O)c(F)cc1Cl`: the result was inactive.

As for `CCSC(=O)N(CC(C)C)CC(C)C`, the result was inactive.

As for `COC(=O)c1ccccc1S(=O)(=O)NC(=O)Nc1nc(OC(F)F)cc(OC(F)F)n1`, the call was inactive.

Regarding `CC(C)(C)[C@@H](O)[C@@H](Cc1ccc(Cl)cc1)n1cncn1`, the result was inactive.

For the compound `CCOC(=O)C(C)Oc1ccc(Oc2nc3ccc(Cl)cc3o2)cc1` (stereo not drawn), the compound was called inactive.

On to `N#CSCSc1nc2ccccc2s1`, for which the call was inactive.

As for `S=C([S-])NCCNC(=S)[S-].[Mn+2]`, the compound was called inactive.

For `O=C(Nc1ccc([N+](=O)[O-])cc1Cl)c1cc(Cl)ccc1O`, the outcome was inactive.

As for `CCOC(=O)C(C)Oc1ccc(Oc2cnc3cc(Cl)ccc3n2)cc1` (stereo not drawn), the call was inactive.

Regarding `COC(=O)c1c(Cl)nn(C)c1S(=O)(=O)NC(=O)Nc1nc(OC)cc(OC)n1`, the compound was called inactive.

For the compound `COc1nc(C)nc(NC(=O)NS(=O)(=O)c2ccccc2OCCCl)n1`, the outcome was inactive.

For `CN(C)C(=O)Nc1ccc(Cl)c(Cl)c1`, the outcome was inactive.

For `CCCN(CCC)C(=O)SCC`, the call was inactive.

For `C=CCOC(Cn1ccnc1)c1ccc(Cl)cc1Cl` (stereo not drawn), the compound was classed as inactive.

On to `CCNc1nc(N)nc(Cl)n1`, for which the result was inactive.

Turning to `CCN(CC)C(=O)c1cccc(C)c1`, the compound was called inactive.

As for `c1ccc2[nH]c(-c3cscn3)nc2c1`, the result was inactive.

For the compound `COc1c(Cl)ccc(Cl)c1C(=O)O`, the result was inactive.

As for `COCCO`, the outcome was inactive.

On to `CCC(O)=C1C(=O)CC(C(=O)O)CC1=O` (stereo not drawn), for which the compound was classed as inactive.

On to `CC(C)(c1ccc(O)cc1)c1ccc(O)cc1`, for which the compound was classed as inactive.

In the case of `CCN(Cc1c(F)cccc1Cl)c1c([N+](=O)[O-])cc(C(F)(F)F)cc1[N+](=O)[O-]`, the compound was called inactive.

In the case of `c1ccc(Nc2ccccc2)cc1`, the compound was called inactive.

On to `CC1(C)C(C=C(Cl)Cl)C1C(=O)OCc1cccc(Oc2ccccc2)c1` (stereo not drawn), for which the compound was called inactive.

`CCCOC(=O)NCCCN(C)C`: the compound was called inactive.

Regarding `Oc1ccc(C(c2ccc(O)cc2)C(Cl)(Cl)Cl)cc1`, the compound was classed as inactive.

`COC(=O)c1ccc(I)cc1S(=O)(=O)NC(=O)Nc1nc(C)nc(OC)n1`: the outcome was inactive.

For the compound `Cc1nn(C)c(Oc2ccccc2)c1C=NOCc1ccc(C(=O)OC(C)(C)C)cc1`, the call was inactive.

(Values after PubChem BioAssay (EPA / NIEHS).)
